The panel holds about 83,000 compounds, 20% with a hit somewhere; the sample as a whole holds those more often.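 The test compound was applied at a single concentration to cells in 96-well plates for 48 hours, and percent growth was recorded.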 Unmarked numbers belong to inactive results. Activity calls are given as the source filed them. Rule for the calls: active = growth percent below 10; inactive = the rest.
tested on: IGROV1 ovarian; experiment: NCI-60 one-dose screen, 48 h (100 = growth as untreated, 0 = no growth, -100 = all killed); conditions: 10 µM unless noted

In order of rising growth:
1. NC(=N\N=C/c1ccc(Cl)cc1Cl)/C(N)=N\N=C/c1ccc(Cl)cc1Cl  15.8%
2. C=C1C(=O)O[C@H]2[C@H]1CC/C(CNC(=O)/C=C/c1cc(OC)c(OC)c(OC)c1)=C\CC[C@@]1(C)O[C@@H]21  17.8%
3. O=C(Nc1ncc(Cc2ccccc2)s1)c1ccc2c(c1)OCCO2  23.4%
4. O=C1NCCS(=O)(=O)/C1=C\C=C\c1cccc(C(F)(F)F)c1  35.5%
5. N#CC1=C(N)Oc2c(ccc3cccnc23)C1c1ccccc1 (stereo not given)  42.4%
6. C=C(C)[C@@H]1CC[C@]2(COC(=O)c3cccnc3)CC[C@]3(C)[C@H](CC[C@@H]4[C@@]5(C)CCCN(C(=O)c6cccnc6)C(C)(C)[C@@H]5CC[C@]43C)[C@@H]12  42.8%
7. CCc1ccc(Cc2cnc(NC(=O)c3cc(C)oc3C)s2)cc1  43%
8. Oc1c(Cl)cc(Cl)c2ccc(CN3CCNCC3)nc12  43.3%
9. CCN(CC)c1ccc(/C=N/NC(=O)c2ccccc2Nc2ccnc(C(F)(F)F)c2)c(O)c1  47.5%
10. Cc1ccc2nc(/C=C/c3ccc(N(C)C)cc3)cc(C)c2c1  49%
11. CCOC(=O)CC1C(CNC(=O)NC)OC(n2cnc3c(NC(=O)Nc4ccccc4)ncnc32)C1O[Si](C)(C)C(C)(C)C (stereo not given)  51.1%
12. Nc1nc(N)c2c(n1)NC(c1cccc(Nc3ccnc4cc(C(F)(F)F)ccc34)c1)CC(c1ccc(Cl)cc1)=N2 (stereo not given)  52.9%
13. O=C(/C=C/c1ccc(Cl)cc1)c1ccc(Nc2ccnc3cc(Cl)ccc23)cc1  57%
14. CNc1nc2ncc(-c3c(C)noc3C)cc2n1Cc1ccccc1  63.6%
15. COc1ccc(-c2cc(-c3ccc(Nc4nc(Nc5ccc(Cl)cc5)nc(Nc5ccc(Cl)cc5)n4)cc3)no2)cc1  63.8%
16. C=C(C)[C@@H]1CCC[C@]2(C(=O)OC)CC[C@]3(C)[C@@H](CC[C@@H]4[C@@]5(C)CCCNC(C)(C)[C@@H]5CC[C@]43C)[C@@H]12  65.3%
17. COc1cc2c(c(OC)c1OC)C(=O)CC(c1cccc(C(=O)Nc3ccc(Br)cc3)c1)O2 (stereo not given)  67.4%
18. CC(C)n1cc(C2=C(c3cccc4ccccc34)C(=O)NC2=O)c2cc(Br)ccc21  69.9%
19. CNC(=O)c1cc(Oc2ccc3nc(NC(=O)NC(C)C)sc3c2)ccn1  86.7%
20. CC(=O)/C(Br)=C/c1ccc(Br)o1  86.9%
21. Clc1ccc2c(NCCCn3cnc4c(N5CCCC5)nc(Cl)nc43)ccnc2c1  89%
22. COC(=O)c1nc(-c2ccc(C)cc2)oc1N1CCOCC1  89.5%
23. COC(=O)[C@H]1Cc2c([nH]c3ccccc23)[C@H](c2ccc3c(c2)OCO3)N1  90.6%
24. OC1CSSC1Cn1cnc2c(Nc3ccc(F)c(Cl)c3)ncnc21 (stereo not given)  93.2%
25. CC(Cc1cccc2ccccc12)C(N)=O (stereo not given)  96.8%
26. O=S(=O)(c1ccc(NCSc2nc3ccccc3s2)cc1)c1ccc(NCSc2nc3ccccc3s2)cc1  97%
27. COc1ccc(S(=O)(=O)Oc2ccc(-c3sc4cc(OS(=O)(=O)c5ccc(OC)cc5)ccc4c3C(=O)c3ccc(OCCN4CCCCC4)cc3)cc2)cc1  99.3%
28. [2H]C([2H])([2H])Oc1c(F)cccc1/C=C/C(=O)/C=C(O)/C=C/c1cccc(F)c1OC([2H])([2H])[2H]  101%
29. O=CN1N=C(c2cccc(Nc3ccncc3)c2)CC1c1ccc2c(c1)OCO2 (stereo not given)  102%
30. CCCCC1=C(Br)C(=O)c2ncccc2C1=O  102%
31. COc1ccc(-c2cc(-c3ccc(N(C)C)cc3)nc(NC(=O)c3cccnc3)n2)cc1  102%
32. O=C(O)COc1ccc(F)cc1  107%
33. COc1cc2ncnc(Nc3ccc(S(=O)(=O)Nc4cc(C)on4)cc3)c2cc1OCCCN1CCOCC1  108%
34. CC(=O)Cc1nsc(NC(=O)c2cc(-c3cc(Cl)ccc3Cl)oc2C)n1  109%
35. NCCNc1ccc([N+](=O)[O-])cc1  111%
36. Cc1ccc(S(=O)(=O)N(CCC(=O)O)c2ccccc2)cc1  123%

For O=C1c2ccccc2C(=O)c2cc(Cn3c[n+](Cc4ccc5ccccc5c4)c4ccccc43)ccc21, the growth was 3.66% (active).
In the case of CC(C)(C#N)c1cc(C(=O)Nc2cc(Nc3ncccc3-c3ncnc4nc[nH]c34)ccc2F)cc(C(F)(F)F)c1, the growth is reported as 8.69% (active).
CCCS(=O)(=O)Nc1cccc(Nc2ncnc3cc(NC(=O)CCl)ccc23)c1Cl was tested, and the growth was -52.6% (active).
With Nc1ncc(-c2ccc3ncnc(N4CCc5cc(F)c(Cl)cc54)c3c2)cc1C(F)(F)F the growth was -42.6% (active).

— PubChem BioAssay (NCI)
